From PubChem BioAssay
PNC assembly inh: inhibitors of perinucleolar compartment assembly. activity change (PNC), negative = inhibition, % at 10 µM. actives 3.1% (n = 140,000). PC3M PTB-GFP, PNC prevalence imaging, 16 h; stronger effect = lower value. AID 2417;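 active = readout at or below -70, meaning at least 70% loss of cells showing the perinucleolar compartment, a nuclear body marking cancer cells; inconclusive = readout between -30 and a set limit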
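PC3M cells stably expressing PTB-GFP, 750–1000 cells/well, treated 16 h at 37 °C with compound (23 nl of library stock), in duplicate. After paraformaldehyde fixation and Hoechst stain, imaged at 20x; PNC prevalence scored by image analysis.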
HPGD block: blocks human HPGD enzyme activity; purified HPGD, NADH fluorescence kinetic, PGE2 substrate; Potency, µM, hits mostly inhibitors; actives 4.3% (n = 150,000); AID 894
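NADH formation kinetics: reaction with 30 uM PGE2 and 1 mM NAD+ (final), 20 nM enzyme, Tris-HCl pH 8 with Tween 20, after 15 min compound preincubation at room temperature. Fluorescence change, last versus first of five reads.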
ALDH1A1 inh: blocks purified human ALDH1A1 activity; Purified ALDH1A1, NADH fluorescence, propionaldehyde substrate; P00352; actives 7.3% (n = 220,000); Potency, µM (doses to about 75.3 µM), usual class: inhibitors; AID 1030
Target sequence (P00352 whole entry, looked up): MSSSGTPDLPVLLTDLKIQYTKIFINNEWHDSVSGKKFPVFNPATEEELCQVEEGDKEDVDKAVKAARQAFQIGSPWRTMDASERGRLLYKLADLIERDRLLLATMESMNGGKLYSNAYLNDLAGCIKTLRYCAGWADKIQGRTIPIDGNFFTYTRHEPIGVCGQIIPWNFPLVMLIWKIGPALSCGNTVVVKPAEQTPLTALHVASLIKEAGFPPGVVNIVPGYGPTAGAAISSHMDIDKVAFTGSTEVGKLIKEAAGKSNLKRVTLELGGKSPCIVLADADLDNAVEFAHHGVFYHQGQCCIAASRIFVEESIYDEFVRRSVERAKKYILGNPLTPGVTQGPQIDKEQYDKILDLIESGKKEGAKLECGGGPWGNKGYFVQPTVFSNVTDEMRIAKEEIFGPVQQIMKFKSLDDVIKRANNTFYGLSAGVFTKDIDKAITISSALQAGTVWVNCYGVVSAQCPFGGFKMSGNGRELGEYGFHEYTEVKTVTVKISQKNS
Of the large screens only hits and unclear results are named; the others gave an inactive call. The list is not random: actives were taken first. Their share in the collection is about 11%. Unless noted, calls come from the whole dose curve; as a rule, active = well fitted inhibition curve with a large enough effect (not every such curve was filed as active); inconclusive = small, poorly fitted or top-dose-only effect, or another doubt; inactive = no such curve, though single readings can be large or run the other way.

Cc1nn(C)c(C)c1C1Nc2ccccc2C(=O)N1O (stereo unspecified)	ALDH1A1 inh inconclusive
CC(N)=NCCCC(N)C(=O)O (stereo unspecified)	none (no result: PNC assembly inh)
N=C(N=C(N)N)N1CCc2ccccc21	none (no result: PNC assembly inh, HPGD block)
CCOc1ccc(-n2c(=O)c3sccc3n(Cc3ccc(C)cc3)c2=O)cc1	none (no result: PNC assembly inh, HPGD block)
Cc1cc(C=O)c(C)n1-c1ccc(Oc2ccc([N+](=O)[O-])cn2)cc1	PNC assembly inh -118, ALDH1A1 inh 10µM
CC(C)n1c(-c2cccnc2)nc2cnccc21	PNC assembly inh -100
CC(C)OCCCNCC(O)c1ccccc1 (stereo unspecified)	PNC assembly inh inconclusive, ALDH1A1 inh inconclusive
Cc1ccc(C2/C(=C(/O)c3cnn(-c4ccccc4)c3C)C(=O)C(=O)N2CCN2CCOCC2)o1 (stereo unspecified)	ALDH1A1 inh 7.94µM
COc1ccc(S(=O)(=O)Nc2cc3c4c(oc3c3ccccc23)CC(C)(C)CC4=O)cc1	ALDH1A1 inh 3.16µM
CC(C(=O)OCC(=O)c1cccc([N+](=O)[O-])c1)N1C(=O)C2C3CCC(C3)C2C1=O (stereo unspecified)	ALDH1A1 inh inconclusive
NC(=O)c1c(NC(=S)Nc2ccccc2)sc2c1CCCC2	ALDH1A1 inh 7.94µM (no result: PNC assembly inh, HPGD block)
COc1ccc(CNC(=O)C(=O)NCc2cccnc2)cc1	none (no result: PNC assembly inh, HPGD block)
O=C(NCCc1ccccc1)c1ccc(-c2ccccc2C(F)(F)F)o1	HPGD block inconclusive, ALDH1A1 inh 25.1µM
CC(C)[C@@H](CC(=O)N[C@@H]1CCNC[C@H]1C(=O)N[C@H](CC(=O)N[C@@H](CCC(=O)O)CC(=O)O)Cc1c[nH]c2ccccc12)NC(=O)C[C@H](Cc1c[nH]c2ccccc12)NC(=O)[C@@H]1CNCC[C@H]1N	ALDH1A1 inh inconclusive (no result: PNC assembly inh)
O=C(O)C1CSC(c2coc3ccccc3c2=O)N1 (stereo unspecified)	ALDH1A1 inh inconclusive
Cc1ccc(C2NC(=S)NC3=C2C(=O)CC(C)(C)C3)cc1 (stereo unspecified)	PNC assembly inh inconclusive, ALDH1A1 inh 0.794µM
Cc1ccc(C(=O)CSc2nnc3c4ccccc4nc(C(C)(C)C)n23)cc1	ALDH1A1 inh inconclusive
Cc1cccc(NC(=O)C2CCCN2C(=O)NC2CCCCC2)c1 (stereo unspecified)	none (no result: PNC assembly inh, HPGD block)
Cc1cc(C(=O)OCC(=O)Nc2ccccc2F)c(C)o1	none
COc1cc(C2NC(=O)c3ccccc3O2)cc(OC)c1OC (stereo unspecified)	HPGD block inconclusive, ALDH1A1 inh inconclusive
O=C1CN(C(=O)c2ccc(Br)o2)C(c2ccccc2)c2cc(Cl)ccc2N1 (stereo unspecified)	none
O=[N+]([O-])c1cccc(/C([O-])=C(/C(=S)Nc2cccc3ccccc23)[n+]2ccccc2)c1	HPGD block inconclusive
CN1/C(=C/C(=O)C2CCC2)Sc2ccccc21	PNC assembly inh inconclusive, ALDH1A1 inh 3.5µM
N=c1oc2ccccc2cc1-c1nc2ccccc2c(=O)[nH]1	ALDH1A1 inh inconclusive
Cc1nc2c(C(=O)NCc3ccc4c(c3)OCO4)cnn2c(C)c1Cc1ccc(F)cc1Cl	HPGD block inconclusive, ALDH1A1 inh inconclusive
O=C(O)C(Sc1ccc(Cl)cc1)Sc1ccc(Cl)cc1	none (no result: PNC assembly inh)
CN(C)CCCN(C(=O)CCc1ccccc1)c1nc2ccc(Cl)cc2s1	none
CCc1ccc(C(=O)NCc2ccc(Cl)cc2)cc1	none
Oc1ccc(-c2n[nH]c(=S)n2-c2ccc3c(c2)OCCO3)c(O)c1	HPGD block 14µM, ALDH1A1 inh inconclusive
COc1ccc(C(=O)c2ccccc2)cc1Br	HPGD block inconclusive
O=C(N/N=C/c1cccnc1)C(O)c1ccccc1 (stereo unspecified)	PNC assembly inh inconclusive
O=C(CCc1nnc(CCCCc2ccccc2)o1)NCCN1CCCCC1=O	none (no result: PNC assembly inh, HPGD block)
Cn1cnnc1Sc1ccc(/C=C(\CC(=O)O)c2nc3ccccc3s2)cc1[N+](=O)[O-]	ALDH1A1 inh 20µM (no result: PNC assembly inh, HPGD block)
CCCCn1c(N)c(N(CC)C(=O)c2cccc(OC)c2)c(=O)[nH]c1=O	none (no result: PNC assembly inh, HPGD block)
CC(C)C(=O)c1cn(CC(=O)NCC2CCCO2)c2ccccc12 (stereo unspecified)	ALDH1A1 inh 22µM
CC(C)CC(C(=O)O)N1C(=O)C2C3CC(C2C1=O)C1C(c2ccccc2)c2sc(=O)[nH]c2SC31 (stereo unspecified)	PNC assembly inh inconclusive, HPGD block inconclusive
COc1ccccc1/C=N/NC(=O)c1cccc(NC(=O)c2ccccc2Cl)c1	ALDH1A1 inh 20µM (no result: PNC assembly inh, HPGD block)
C=C1CC[C@H](O)C/C1=C/C=C1\CCC[C@]2(C)[C@@H]([C@H](C)CCCC(C)(C)O)CC[C@@H]12	none (no result: PNC assembly inh)
O=C1NCCN(Cc2c(F)cccc2Cl)C1CC(=O)N1CCCCO1 (stereo unspecified)	none (no result: PNC assembly inh, HPGD block)
O=c1cc2[nH]c3ccccc3c(=O)n2nc1-c1ccccc1	PNC assembly inh inconclusive, ALDH1A1 inh inconclusive
O=C(Cn1[nH]c(=O)c2ccccc2c1=O)NNC(=O)c1ccccc1	none (no result: PNC assembly inh, HPGD block)
COC(=O)N1CCC2(CCCN(C(=O)Nc3cccc(C#N)c3)C2)CC1	none (no result: PNC assembly inh)
COc1cc(CN2CCN(c3cccc(C)c3C)CC2)cc(OC)c1O	none
CCOC(=O)C1CCCN(c2nnnn2-c2ccccc2)C1 (stereo unspecified)	ALDH1A1 inh 7.08µM
CC1(C)C[C@@H]2C(=O)CCC3O[C@@]3(C)CCC21 (stereo partly specified)	none (no result: PNC assembly inh)
Cn1cc(C(=O)NC2CCCCC2)c(=O)c2cc(S(=O)(=O)N3CCCC3)ccc21	ALDH1A1 inh inconclusive
O=c1cc(CF)[nH]c(=S)[nH]1	none (no result: PNC assembly inh)
CC(C)(C)NC(=O)C(c1ccco1)N(Cc1ccc(F)cc1)C(=O)c1snc(C(N)=O)c1N (stereo unspecified)	none
O=P(COc1ccccc1)(c1ccccc1)c1ccccc1	none
O=C(O)c1cc(=O)c2ccccc2[nH]1	none (no result: PNC assembly inh)
Cc1ccc(NC(=O)NCCN2C(=O)C3C4C=CC(C4)C3C2=O)cc1 (stereo unspecified)	ALDH1A1 inh 10µM
COC1=C(Nc2ccc(O)cc2)C(=O)c2ccccc2C1=O	HPGD block 28.2µM, ALDH1A1 inh 17.8µM
CC(=O)OC[C@@H]1O[C@@H](O/N=C2/C[C@@H](O)[C@@H](O)[C@@H]3[C@@H]4C(=O)N(Cc5ccc6c(c5)OCO6)C(=O)[C@H]4CC[C@@H]23)[C@H](OC(C)=O)[C@H](OC(C)=O)[C@@H]1OC(C)=O	none (no result: PNC assembly inh, HPGD block)
Cc1ccc(Nc2c([N+](=O)[O-])cc(C(=O)N3CC(=O)Nc4ccccc43)cc2[N+](=O)[O-])c(C)c1	HPGD block 16µM
CCn1c2ccccc2c2cc(NC(=O)COC(=O)c3cccc(S(=O)(=O)NC)c3)ccc21	PNC assembly inh inconclusive
O=C(CCNC(=O)Cn1ccc2ccccc2c1=O)NCCc1ccccc1Cl	HPGD block inconclusive
O=C(Nc1ccc(S(=O)(=O)Nc2ncccn2)cc1)c1cccc(S(=O)(=O)N2CCOCC2)c1	none (no result: PNC assembly inh, HPGD block)
Cc1sc(NC(=S)NC(=O)c2ccco2)c(C(N)=O)c1C	ALDH1A1 inh 3.2µM (no result: PNC assembly inh, HPGD block)
COc1ccccc1CNc1nc(-c2ccccc2CN(C)C)nc2ccccc12	none (no result: PNC assembly inh)
COc1ccc(C(C[N+](=O)[O-])c2c(-c3ccccc3)cc3ccccn23)cc1 (stereo unspecified)	HPGD block 28µM, ALDH1A1 inh inconclusive
O=C(NC(C(=O)c1ccccc1)N1CCOCC1)c1ccccc1 (stereo unspecified)	none
Cc1cc2nc([C@H](C)C(=O)c3ccc(Cl)cc3)c(=O)[nH]c2cc1C	none (no result: PNC assembly inh)
